For 108 sequences, z-score results are on record in PubChem BioAssay AID1508600 (Functional Genomics Laboratory (NCATS/FGL), 2020).

Hit rate of the full screen: of about 53,000 sequences, about 3,700 (7%) were called active. Many of the other results were omitted from the sample, so actives are more common in it than they were. Values without a mark were called inactive.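 How the source made its calls: active means gene knockdowns whose robust z-score for IL-1 alpha signal is at least 2 or at most -2, so actives lie on both sides; inactive means the rest.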

The test in a line: Components of the Cytosolic LPS Sensing Pathway: Gene Identification via Genome-wide siRNA Screen.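 Further: robust z of the log signal after scaling to non-targeting control siRNA wells of the plate.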 The settings on record: RAW264.7 macrophages, IL-1a HTRF, actives lie on both sides, screened at 100 nM (by protocol), cells primed 5 h with Pam3CSK4 first. In short, it runs like this:
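Supernatant IL-1a by HTRF from RAW264.7 cells primed with Pam3CSK4 (5 hours) and transfected with LipidA (24 hour) after 48h siRNA knockdown at 100 nM; cell viability checked with CellTiter-Glo.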
Background: Time-resolved FRET reads energy transfer from a long-lived donor to a nearby acceptor.
In the case of GGUUCAUCCAACUUUCAAGTT against Stac3, the z-score is 0.587.

As for GGAAGACACUGGUUUCCAATT against 1700067P10Rik, the z-score is 2.62 (active).

In the case of GCCUGGAAUCUCUUCAUGUTT against Pde3a, the z-score was 0.679.

For GGAGAACAAGAUCCUGGAGTT against Ccdc39, the z-score is 1.73.

For the sequence CCUUCUAAAUACUGAUUUGTT against Ugt2b38, the z-score was 0.699.

With GGUGUCUGCUUCUUCAAAGTT against Slc25a26, the z-score was -2.33 (active).

Turning to GGCACCUUAAUGCUGACUUTT against Sdc4, the z-score is -0.694.

On to GCCCGUCCUGUUUGGAUUATT against Wdr53, for which the z-score is 0.501.

As for GGAGAAUAUGUCGUCAUGATT against Gabra3, the z-score is -1.09.

For CCCAGACUCAGUUUUAACUTT against Spsb4, the z-score is -1.88.

On to CGUGGUGCCUUUGAAUCUGTT against 9530056K15Rik, for which the z-score is 1.2.

As for GCUGCUCAGUUUCUUCCAATT against H4c9, the z-score is 2.08 (active).

For the sequence GGUGCACAGAUGUCUUACCTT against Sec24d, the z-score was -0.945.

On to GGAAGAGGGCAAAAAUGGCTT against Sgms2, for which the z-score is -0.441.

Regarding GGCAAAGAUGAUGGAAAAATT against Srp68, the z-score was 0.307.

For the sequence GGCUAUAAUGAACCAGCUGTT against Ubr3, the z-score is -0.208.

On to GGCUGUUAUACACUAUCUGTT against Tirap, for which the z-score is -2.71 (active).

Turning to GGAAGAUGAAGAUGAGAAUTT against Igbp1b, the z-score is -1.24.

For GGGUUCAAGAGAUGGGAAUTT against Efna5, the z-score is 0.453.

For GGGAAGAAAAUCAAACUCATT against Fabp1, the z-score is 0.504.

For GCCCGCACAAUCGUACUUUTT against Ccl28, the z-score is -1.2.

For the sequence GGAAACGAGUUGGAGACAATT against Gtpbp1, the z-score is -1.03.

Regarding CCUACGGCAAACAGAGACUTT against Klk6, the z-score was -2.29 (active).

On to CGACCUGUUCGCCAUCAAATT against Scaf1, for which the z-score was 0.511.

Take GGUUAUAAAACUAUGGAACTT against Map2k5: the z-score is 0.133.

Take UGCGGUUGAAUUCUCCCAUTT against Fbll1: the z-score is -0.525.

Turning to GGACCUUCUUCAAGAAAGUTT against Olfr430, the z-score was 0.0987.

Turning to GGAUGACUACAAAUGCAAATT against E230015B07Rik, the z-score was -0.155.

On to GGAUGAAAUUGGAAAGGGCTT against Camkk2, for which the z-score was -0.0472.

For GGUCAAUUCUUUGUGAUGATT against Usf1, the z-score was -0.609.

As to GGAGACACUGAAUGUGACATT against Ttyh1, the z-score was -2.03 (active).

Take GCAGCCAAGUGGGUAACUUTT against Nicn1: the z-score was 0.474.

Regarding GGAUCUCUUUUUUCACAUGTT against Kcne2, the z-score was 0.605.

GCCCUGAAGCCUAUAAUCATT against Nhlrc1: the z-score was 2.34 (active).

As to GGUGUAUCUGUUCUGUUAATT against Impg1, the z-score is -0.559.

For GGUUUGAUCUCAUUUUCCUTT against Mcm4, the z-score is 2.92 (active).

As to GCCGGAAACUCAAGAUAGCTT against F830208F22Rik, the z-score was -0.74.

Take GCUUACUAAGGUGAUAAUGTT against Il17d: the z-score was 0.0918.

For the sequence GGACUAUGGUGGGAACUAGTT against Tas2r119, the z-score was -0.564.

GCCACUUACACUUACUUGATT against Olfr1331: the z-score is -0.15.

Turning to CCACUGAUAACUCGAUUUGTT against Nrp1, the z-score was -0.228.

Turning to “GGCAACUGAAAUGUUUGUUTT against Rap2c”, the z-score is 2.14 (active).

Turning to CCCUAUCAACUGAUCUUUUTT against Scml2, the z-score is -0.732.

In the case of GGUAGAGCGCAAGAAGGCATT against Nol12, the z-score was 1.23.

Regarding GCUUCUAGGGACCUAUUAATT against Dhx30, the z-score was -0.0854.

As to GGUGGUUGAAGAAAUGGCUTT against Timm8a1, the z-score is -0.364.

Take GGACACUUCCAAGUAUUGGTT against Tns1: the z-score was -2.11 (active).

Turning to CCACGAAGAGCAAGAAAACTT against Gm5941, the z-score was -1.15.

In the case of GGCUGCUUUCUGAUGGUCATT against Marchf3, the z-score is 0.595.

For GGUUCUUUCGACUUCCUGCTT against Ccbe1, the z-score was -0.166.

In the case of GGGCACUGGAACAGAUUUUTT against Ccnh, the z-score was 4.27 (active).

In the case of GUCUUUGGAAAUCUACUCATT against Olfr1189, the z-score is -1.21.

As for GCGAUCUAGAAAUUGACAATT against St13, the z-score is -0.59.

In the case of GCUAGGUGAUCAGAGAACUTT against Nsl1, the z-score is 0.222.

In the case of CCACAGACUCUUAAUUAGATT against Ap3b1, the z-score was -2.14 (active).

As to GCACAUGUCUGUGAUUCAATT against St8sia1, the z-score is -0.166.

As to GGAUCACUUUGACCACAACTT against Rab31, the z-score is 1.43.

In the case of GGAGCUGGAGUACGACUACTT against Tmem30b, the z-score was -0.891.

Take CCAAAGCCUGAAAUGGUGGTT against Cxcr4: the z-score is -2.36 (active).

For GGACAACUCAGAUUGGACUTT against Adprhl2, the z-score was -1.22.

For CGGAUUCAUCAGUUUGGUATT against Cdc7, the z-score was 0.274.

With GGAUGAUUAUUGGAGCUAUTT against Vtn, the z-score was 0.128.

On to GCUAUUGGGUAAUUUGCUUTT against Slco4a1, for which the z-score was 0.436.

As for GGAAGUUCCACCAUACCUCTT against Cypt4, the z-score was -2.5 (active).

With GCAUGAAUCGUGCGAAGAUTT against Zfp871, the z-score was 0.903.

On to GGUGUAUUAAAAUGUCAGUTT against Marveld2, for which the z-score is 1.92.

Consider CGGCUUGCUACUUUGGAACTT against Gda, for which the z-score is 2.55 (active).

For GCAUAAGGAUAUAGCAUUATT against Ctla4, the z-score is -0.72.

On to GGACAGCACAAUUACCUUUTT against Nr3c1, for which the z-score is -0.299.

In the case of GGAAGUGGAAUAUGUCACCTT against Cd300lf, the z-score is -0.206.

As to GGAAAAGGCCAUGAAUAUATT against Mmel1, the z-score is 0.176.

Consider CCAUGUCAACGACCAUCAUTT against Glis2, for which the z-score was 0.189.

Consider GCUUGAAUCCGAUUUGUUATT against Gramd1c, for which the z-score was 0.296.

CGCCGCACAGUUAAUGCUUTT against Mettl17: the z-score is 0.973.

Take CCACCAUGACUGCAAAUGUTT against Olfr1469: the z-score is -0.817.

As to GGUCACGUCAGCAAAGCAATT against B930095G15Rik, the z-score is -2.73 (active).

On to GGACGGGAUUGAGCCUAUGTT against Eif4e, for which the z-score was 1.65.

Regarding GAACACAAAUCUAGUAGACTT against Olfr1109, the z-score is 0.278.

For the sequence GCGAUCACUUUUCAAGUUUTT against Rnf139, the z-score is 0.0177.

Consider CCUAGGUGUCGUACACAAATT against Galns, for which the z-score was 2.45 (active).

Take CCAUUACAGGGUUUUUUAUTT against Slc37a3: the z-score was -0.62.

GGUCGAUUGAUAUACAAAATT against Gdf6: the z-score is 0.834.

As for GGACCUUCCUACGAGAAAATT against Tm2d2, the z-score is 0.0894.

On to CGGUGCACAACGUACCAAUTT against Srxn1, for which the z-score is -0.0189.

Consider GCAAACUCCAGCUCAACGATT against Galnt4, for which the z-score is -1.19.

Turning to GGAAAAACUGAGAAAACUUTT against Lyrm1, the z-score was -2.41 (active).

Consider GGCCAUAAAACAUAAGCUATT against Tmem17, for which the z-score was 0.163.

For GCACAAGAGGUAUCCUUGCTT against Gm5111, the z-score was 0.000682.

For the sequence GCUCAUCGAGCCUGUACACTT against Med26, the z-score is -0.296.

On to GGAGAGAUGUUUAUGAAUATT against Slc6a14, for which the z-score is -0.429.

Turning to CCAAUGAUGGAGCUGAAGCTT against Ranbp1, the z-score was -2.72 (active).

For GCCACAGGCCAAGAUCAUUTT against Pafah1b2, the z-score was -0.614.

Consider GGAAGUCCUUGCAUUCCUCTT against Dlec1, for which the z-score was 0.816.

With CCUUAUCUCUACCAUCGGUTT against Hyal2, the z-score is 0.0745.

Turning to CGAAAGCACACACGUAGAATT against Erdr1, the z-score was 0.391.

In the case of GGCUUCUUAUUGAUGUUGGTT against Asb13, the z-score is -0.166.

Take CCCACUGGUGUACGUGAUCTT against Bdkrb2: the z-score is 2.21 (active).

Turning to CCAAGAAAGACAGUAACUATT against 4930432K21Rik, the z-score was -0.986.

As for GCGUGAGGAUGUAGACUACTT against Mmp12, the z-score was 0.699.

GGUGUCCUCUUUGUUCAUGTT against Sgce: the z-score is 2.94 (active).

In the case of GCUCCAAAAGUCAAGACCGTT against Safb2, the z-score is -0.482.

With GGUUUCUUCAUCUUGUAUUTT against Gjd4, the z-score was 0.184.

For the sequence GCGACCAGCAGGUCAAAAUTT against Hoxd12, the z-score is 3.09 (active).

On to CGAGAAGGAUAUAAUUGUUTT against Klhl18, for which the z-score was 0.449.

As for “GGUGAUGGUCCAGAUUAACTT against Plpbp”, the z-score was -0.0895.

On to CCCGAUGAAGUGUUUUUAGTT against Oosp1, for which the z-score was -0.753.

Consider “GGCUCUCUGGCUUACUAAGTT against Mrpl37”, for which the z-score is 1.09.

As for GGGAAAAUAUCAGCUCAAUTT against D930048N14Rik, the z-score was -2.63 (active).
